Test results as given in article PMC4336329 (PLoS ONE, 2015).
Hit rate of the full screen: of about 310,000 compounds, about 14,000 (4.5%) showed an effect of 50% or more. The effect is printed as a negative number. Only a selection was taken, and strong results are over-represented in it overall.

Each molecule was assayed against human ether-à-go-go-related gene (hERG) potassium channel (human, UniProt Q12809) (assay: primary screen, population patch clamp on CHO cells stably expressing hERG; higher = less effect of the substance).
human ether-à-go-go-related gene (hERG) potassium channel, sequence (Q12809 whole entry, looked up): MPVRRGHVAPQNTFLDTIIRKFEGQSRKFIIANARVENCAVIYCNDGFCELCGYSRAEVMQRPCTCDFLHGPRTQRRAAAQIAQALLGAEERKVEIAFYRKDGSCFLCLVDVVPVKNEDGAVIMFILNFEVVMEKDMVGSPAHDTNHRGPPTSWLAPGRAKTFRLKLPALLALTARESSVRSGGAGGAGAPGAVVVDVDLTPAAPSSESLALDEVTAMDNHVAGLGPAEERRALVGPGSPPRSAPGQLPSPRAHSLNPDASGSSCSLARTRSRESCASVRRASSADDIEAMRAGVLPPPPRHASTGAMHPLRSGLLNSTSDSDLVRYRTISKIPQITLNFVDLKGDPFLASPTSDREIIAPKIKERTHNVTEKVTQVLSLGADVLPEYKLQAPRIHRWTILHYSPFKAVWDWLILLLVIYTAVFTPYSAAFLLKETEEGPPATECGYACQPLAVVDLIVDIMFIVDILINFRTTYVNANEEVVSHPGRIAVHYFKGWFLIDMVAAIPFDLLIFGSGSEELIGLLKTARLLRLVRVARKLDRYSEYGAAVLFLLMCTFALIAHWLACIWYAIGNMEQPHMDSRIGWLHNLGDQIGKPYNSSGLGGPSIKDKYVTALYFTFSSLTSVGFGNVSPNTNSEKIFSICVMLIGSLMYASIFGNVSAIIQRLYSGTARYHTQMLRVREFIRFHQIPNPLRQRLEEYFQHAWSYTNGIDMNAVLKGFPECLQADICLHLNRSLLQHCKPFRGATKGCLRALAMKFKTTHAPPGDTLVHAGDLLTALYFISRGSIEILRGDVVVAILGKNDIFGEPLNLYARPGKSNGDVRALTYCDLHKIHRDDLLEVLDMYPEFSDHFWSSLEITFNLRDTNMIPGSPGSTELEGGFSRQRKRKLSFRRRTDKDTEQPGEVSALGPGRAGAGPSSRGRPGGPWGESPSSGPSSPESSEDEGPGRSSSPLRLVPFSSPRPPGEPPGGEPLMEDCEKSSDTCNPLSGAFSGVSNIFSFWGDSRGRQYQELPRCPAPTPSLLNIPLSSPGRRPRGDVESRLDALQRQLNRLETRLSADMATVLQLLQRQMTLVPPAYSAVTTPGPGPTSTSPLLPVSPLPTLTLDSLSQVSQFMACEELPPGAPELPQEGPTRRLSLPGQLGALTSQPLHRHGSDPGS
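Further: peak tail current of the secondary pulse compared with the same well before compound.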

Compound	hERG current change (%, negative = inhibition) at 10uM [%]
Cc1ccc(C(=O)C2CCN(CC(=O)Nc3ccccc3C)CC2)cc1	-68.9
Cc1cc(C)cc(OCC(=O)NNC(=O)c2cc(C)[nH]n2)c1	13.9
O=C(Nc1ccc(F)cc1F)c1cccn(Cc2ccccc2)c1=O	13.1
CCc1nc(N2CCNCC2)c(C#N)c2c1CSC(C)(C)C2	2.02
COc1cc(-c2nc(-c3cccc(C)c3)no2)cc(OC)c1OC	0.668
O=C(/C=C/c1ccc(F)cc1)NC(=S)Nc1ccccc1	4.35
COC(=O)c1cc(CNC(=O)c2ccccc2Cl)ccc1OC	0.487
CCOC(=O)CNc1c(-c2ccc(OC)cc2)nc2ccc(Cl)cn12	-73.5
O=C(c1ccccc1)c1ccc(-c2ccc(O)cc2)cc1	10.1
Cc1cc(C[n+]2ccsc2N)c2ncccc2c1.[Br-]	-48.2
COc1ccc(CNc2ccc(-c3ccccc3OC)nn2)cc1	-13.1
CC1=C(C(=O)OC(C)C)C(c2ccccc2)NC(=S)N1C (stereo not drawn)	2.43
O=Cc1cn(CCC(=O)O)nc1-c1cccc2ccccc12	13.5
O=C(Cn1cnc2ccccc2c1=O)Nc1cccc(-c2nnc3n2CCCCC3)c1	0.387
CCCOC(=O)CSc1nc(N2CCOCC2)c2c(c1C#N)CC(C)(C)OC2	-40.5
Cc1[nH]c(-c2ccc(F)cc2)cc1C(=O)N1CCN(c2cccc(Cl)c2)CC1	-12
CCN(CC(=O)Nc1cccc(S(=O)(=O)N2CCOCC2)c1)Cc1ccccc1	-4.27
COc1cc2nc(SCC(N)=O)n(CCC3=CCCCC3)c(=O)c2cc1OC	-10.9
COC(=O)c1c2c(nc3ccccc13)CCC2	-3.81
Cl.N=c1sccn1CC(=O)Nc1ccc(SC(F)F)cc1	-62.1
Cc1ccc2c(c1)N(CCC(=O)NCCCOC(C)C)C(=O)C(C)O2 (stereo not drawn)	-0.496
CN1CCC(=O)N([C@H](CC#N)c2ccccc2)CC1	16.2
O=C(Nc1ccc(Cl)cc1)N(CCCN1CCOCC1)Cc1cccs1	-70.7

Compound	hERG current change (%, negative = inhibition) at 10uM [%]
COc1ccccc1CC(=O)Nc1ccc(S(=O)(=O)N2CCN(C)CC2)cc1	14.4
Cc1nn(C)cc1CN1CCC(CO)(CCOc2ccccc2)CC1	-22.6
Cc1cccc(OCC(O)Cn2ccnc2C)c1 (stereo not drawn)	-9.12
Cn1c(-c2ccc(F)cc2)cnc1NCc1cc2c(cc1[N+](=O)[O-])OCO2.O=C(O)C(=O)O	-57.8
Cc1ccc(N2CC(C(=O)NCc3nnnn3-c3ccc(C)c(C)c3)CC2=O)cc1 (stereo not drawn)	-19.8
CN(C)CCN(C(=O)c1ccc2ccccc2c1)c1nc2ccc(Br)cc2s1.Cl	13.2
COc1ccccc1NS(=O)(=O)c1cc(C)ccc1C	4.55
O=C(COc1ccc2ccccc2c1)NCCNC(=O)COc1ccc2ccccc2c1	17.2
CCC(=O)c1ccc(N2CCCCC2)c(F)c1	8.26
O=C(c1ccccc1)c1ccc(-n2ccnc2)c([N+](=O)[O-])c1	-25.8
COC(=O)Cn1ccc2cc(S(=O)(=O)N3CCCCC3)ccc21	-8.73
Cc1ccc(-c2nc(N3CCN(C)CC3)c3ccccc3n2)cc1.Cl	-59.9
Cc1c(C(=O)Nc2c(C)n(C)n(-c3ccccc3)c2=O)oc2ccccc12	15.8
COCCN1CCN(c2c(C)c(C)nc3cc(-c4cccc(OC)c4)nn23)CC1	-15.6
CCN(CC(=O)NCc1ccc(F)cc1)C(=O)c1ccc(Cl)cc1	-23.7
Cc1cc(C(=O)Nc2ccccc2C)c2ccccc2n1	14.1
O=c1[nH]c(CN2CCN(S(=O)(=O)/C=C/c3ccccc3)CC2)nc2ccccc12	-66.5
COCCCNC(=O)C1CCN(C(=O)c2oc3cc4sc(N(C)C)nc4cc3c2C)CC1	7.03
CCOc1ccc(C(CC(=O)O)NS(=O)(=O)c2ccc(C)cc2)cc1OC (stereo not drawn)	10.3
O=C(Nc1ccc(CN2CCCCC2)cc1)c1c(F)c(F)c(F)c(F)c1F	-56.5
COc1ccc(-n2c(SCC(=O)NCCCN3CCCC3=O)nnc2C(C)N2CCCCC2)cc1 (stereo not drawn)	43.4
CC(C)CCNCC(O)CON=C1c2ccccc2-c2ccccc21 (stereo not drawn)	-32.2
Cc1ccc2nc(N(CCCN(C)C)C(=O)COc3ccc(Cl)cc3)sc2c1.Cl	-8.71

Compound	hERG current change (%, negative = inhibition) at 10uM [%]
O=C(c1ccc([N+](=O)[O-])cc1)N1CCN(C(=O)C2CCCCC2)CC1	-28.5
O=c1c(-c2nnc(SCc3ccc(Cl)cc3)o2)cccn1Cc1ccccc1	-46.2
Cc1ccc2sc(N(CCCN(C)C)C(=O)c3ccc(S(=O)(=O)N4CCCCCC4)cc3)nc2c1C.Cl	-23.4
COc1ccc(-c2cc(C(=O)N3CC(C)CC(C)C3)c3ccccc3n2)cc1 (stereo not drawn)	5.7
COc1ccc2[nH]c(=O)c(CN(CCc3ccccc3)Cc3nnnn3CC3CCCO3)cc2c1 (stereo not drawn)	-53.4
O=C(CCc1ccccc1)NCC(c1ccco1)N1CCc2ccccc21 (stereo not drawn)	-56.2
S=C(Nc1ccccc1)Nc1nccs1	24.4
COC(=O)c1ccc(Nc2cc(C)nc3nc(C)nn23)cc1	-37.8
COC(=O)c1ccc(CN2C(=O)NC3(CCCCC3C)C2=O)o1 (stereo not drawn)	-11.4
COC(=O)CSc1nnc(COc2ccc3ccccc3c2)o1	19
C(=C\c1ccccc1)/C=N/Nc1ccc2nncn2n1	-19.7
O=C(/C(=C(/[O-])c1ccccc1)[n+]1ccccc1)c1ccc([N+](=O)[O-])cc1	6.47
Cc1nc(Nc2ccccc2C(F)(F)F)sc1C(=O)N(C)C	21.7
C[C@H]1COc2c(N3CCN(C)CC3)c(F)cc3c(=O)c(C(=O)O)cn1c23	11.2
O=C(Nc1cccc(C(=O)O)c1)/C(=C\c1ccco1)NC(=O)c1ccc(Br)o1	-28.1
COc1ncnc2c1sc1nc(-c3ccccc3)c3c(c12)CCCC3	15.6
CCNC(=O)N1CCN(CCCC(c2ccc(F)cc2)c2ccc(F)cc2)CC1.Cl	-82.3
COc1ccc2ccccc2c1CN1CCN(Cc2ccccc2)CC1	-2.66
Cc1ccc(C(=O)OCC(=O)Nc2cccc(S(=O)(=O)N3CCOCC3)c2)o1	-53.1
CCCn1c(NCc2cc(OC)ccc2OC)nc2ccccc21	-51.3
O=C(c1ccc(Cl)c(S(=O)(=O)Nc2ccc(F)cc2)c1)N1CCN(c2ccccn2)CC1	-33.9
COc1ccc(NC(=O)CCN2CCCCCC2)cc1	-12.3
O=C(C1CCCN(Cc2ccccc2)C1)N1CCCCC1.O=C(O)C(=O)O (stereo not drawn)	11.3

Compound	hERG current change (%, negative = inhibition) at 10uM [%]
CCOC(=O)c1c(NC(=O)COC(=O)CCOc2ccccc2C)sc(C(=O)NC)c1C	20.1
CCCCNc1ccc(C(=O)OCCN(C)C)cc1.Cl	-11.6
Cc1cc(N2CCN(c3nc(-c4ccccc4)cs3)CC2)c2ccccc2n1	-23.3
CC1CCN(CC(O)COc2ccc(F)cc2)CC1 (stereo not drawn)	-37.7
O=C(c1cc(-c2ccccc2)nc2ccccc12)N1CCN(C2CCS(=O)(=O)C2)CC1 (stereo not drawn)	-25
CN(C)C(=O)Cn1c(SCC(=O)NC2CCCCC2)nc2ccccc21	7.7
COc1ccc(S(=O)(=O)N2CCC(C(=O)N[C@@H](C)C(=O)NC3CCCC3)CC2)cc1	13.4
CCOC(=O)c1ccc(N2C(=O)c3n[nH]c(C)c3C2c2cccnc2)cc1 (stereo not drawn)	-17.2
Cc1ccc(Nc2nnc(-c3ccc4c(c3)OCO4)o2)c(C)c1	19.8
CCOC(=O)c1oc2ccccc2c1NC(=O)CN1CCN(C)CC1	-58.4
COc1ccccc1CCNC(C)CCc1ccc(O)cc1 (stereo not drawn)	-52.5
C=CCn1c(SCc2ccccc2)nc2scc(-c3ccc(C)o3)c2c1=O	8.76
Cc1ccc(CN2CCN(CC(=O)NCCCN3CCN(c4ccc(F)cc4)CC3)C2=O)cc1	-66
Cc1ccc(S(=O)(=O)Nc2ccc3[nH]ccc3c2)cc1	-9.71
O=C(CN1CCN(c2ccccc2)CC1)Nc1ccc(F)cc1	-39.7
Cc1cccc(C)c1OCC(O)CN1CCN(c2ccccn2)CC1 (stereo not drawn)	-35.5
CCCCOC(=O)Cn1c(=N)n(CCN(CC)CC)c2ccccc21	-52.3
CN(CCCC(=O)NCc1ccccc1)S(=O)(=O)c1ccc([N+](=O)[O-])cc1	-65.6
CNC(=O)CSc1nc2nn(-c3ccccc3)c(=O)c-2c2n1CCCCC2	-37.2
CCOC(=O)c1cc(C)[nH]c(=S)c1C#N	-23.4
CCOC(=O)C1CCN(Cc2ccc(-c3ccccc3)cc2)CC1	-28.8
